Results reported in PubChem BioAssay (NCI).
Compounds without any hit were thinned out: in the full panel of roughly 83,000, 20% have a hit.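 Assay: single dose, 48 h. Readout: percent growth (0 = no net growth; negative = cell death). Active: <10.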 Activity calls are given as the source filed them.

Each molecule was assayed on SF-539 CNS (assay: NCI-60 one-dose screen, 48 h (100 = growth as untreated, 0 = no growth, -100 = all killed)). Settings: 10 µM unless noted.

Question: With Cc1ccnc(Nc2nc3ccccc3[nH]2)n1 as the molecule, how does the growth read?
Answer: The growth was 98% (inactive).

Question: With NNc1ncnc2nc[nH]c12 as the molecule, how does the growth read?
Answer: Its growth is 101% (inactive).

Question: For O=S(=O)(O)c1cccnc1, which growth is on record?
Answer: Its growth is 95.8% (inactive).

Question: How did the growth turn out when O=C(O)c1cc(I)ccc1O was run?
Answer: Its growth is 97.7% (inactive).

Question: For Nc1nc2nnc(-c3ccccc3)c(-c3ccccc3)n2n1, which growth is on record?
Answer: The growth was 80.9% (inactive).

Question: How did the growth turn out when Nc1cc(N)ncn1 was run?
Answer: The growth was 99.2% (inactive).

Question: With Clc1ncnc2nc[nH]c12 as the molecule, how does the growth read?
Answer: The growth was 86.4% (inactive).

Question: How did the growth turn out when N=C(N)c1nn(C2OC(CO)C(O)C2O)c2nc[nH]c(=O)c12 (stereo not given) was run?
Answer: Its growth is -43.8% (active).

Question: Which growth does the source give for CCN(CC)CCCC(C)NC(=S)N/N=C(\C)c1ccccn1 (stereo not given) here?
Answer: The growth was 31.2% (inactive).

Question: For C[n+]1c(/C=C\C=C\N2CCCCC2)sc2ccccc21, which growth is on record?
Answer: The growth was 4.51% (active).

Question: Which growth does the source give for S=c1nc2[nH]c3ccccc3c2n[nH]1 here?
Answer: The growth was 85.1% (inactive).

Question: With Cn1c2ccccc2c2nnc(NCCCCO)nc21 as the molecule, how does the growth read?
Answer: Its growth is 92.6% (inactive).

Question: O=C(NC1CCCCC1)c1ccc(Cl)cc1 was tested. Which growth did it give?
Answer: Its growth is 104% (inactive).

Question: With CNc1ccccc1C(=O)N/N=C/C=C/c1ccccc1 as the molecule, how does the growth read?
Answer: Its growth is 21.7% (inactive).

Question: With C[n+]1cc2cc3c(cc2c2ccccc21)OCO3 as the molecule, how does the growth read?
Answer: The growth was 38.8% (inactive).

Question: CN(C)c1ncnc2c1cnn2C was tested. Which growth did it give?
Answer: The growth was 94.2% (inactive).

Question: CC(C)(C)NCCC(O)c1cc(C(F)(F)F)nc2c(C(F)(F)F)cccc12 (stereo not given) was tested. Which growth did it give?
Answer: The growth was 75.1% (inactive).

Question: Which growth does the source give for Cc1ccc(NC(=S)N2CCOCC2)cc1C here?
Answer: The growth was 103% (inactive).

These molecules were tested on UACC-257 melanoma in the same assay as above. Settings: 10 µM unless noted.

Question: Which growth does the source give for NC(CCl)=NCC12CC3CC(CC(C3)C1)C2 here?
Answer: The growth was -71.2% (active).

Question: Which growth does the source give for COc1ccc2c(c1)Nc1ccccc1S2 here?
Answer: Its growth is 115% (inactive).

Question: How did the growth turn out when CN1CCCN(C(c2ccccc2)c2ccc(Br)cc2)CC1 (stereo not given) was run?
Answer: Its growth is 91% (inactive).

Question: With CCNc1ncnc2[nH]ncc12 as the molecule, how does the growth read?
Answer: Its growth is 89.2% (inactive).

Question: Which growth does the source give for CC(C)(CC(=O)O)CC(=O)O here?
Answer: The growth was 113% (inactive).

Question: For CCc1ccccc1C(=O)N(CC)CC, which growth is on record?
Answer: Its growth is 103% (inactive).

Question: COc1cc2c(c(OC)c1OC)-c1ccc(SC)c(=O)cc1[C@@H](NC1OC(CO)C(O)C(O)C1O)CC2 (stereo not given in full) was tested. Which growth did it give?
Answer: Its growth is 50.5% (inactive).

Question: With O=[N+]([O-])c1c(Cl)ncnc1Cl as the molecule, how does the growth read?
Answer: The growth was 86% (inactive).

Question: CCN(C(=O)Nc1ccccc1Cl)c1ccccc1 was tested. Which growth did it give?
Answer: The growth was 102% (inactive).

Question: For CC(C)(C)CC1(C)NC(=O)NC1=O (stereo not given), which growth is on record?
Answer: Its growth is 114% (inactive).

Question: With O=C(c1ccc(Cl)cc1)N1CCCCC1 as the molecule, how does the growth read?
Answer: The growth was 94% (inactive).

Question: CC(C)c1ccccc1NC(=O)N1CCC(C(C)C)CC1 was tested. Which growth did it give?
Answer: The growth was 95.8% (inactive).

Question: For C=C1SC(=Nc2c(C)cccc2C)N(c2nc(Cl)nc(Cl)n2)C12CCCCC2, which growth is on record?
Answer: The growth was 94.6% (inactive).

Question: With CCCCCCCCCCCCCCCCOc1ccccc1NC(=O)CC(C)=O as the molecule, how does the growth read?
Answer: The growth was 117% (inactive).

Question: How did the growth turn out when O=C(O)CC1=CCCCC1 was run?
Answer: The growth was 100% (inactive).

Question: With CCOC(=O)c1ccc(Nc2sc(C(=O)c3ccc(Br)cc3)c(N)c2C#N)cc1 as the molecule, how does the growth read?
Answer: The growth was 38.2% (inactive).

Question: Which growth does the source give for NNc1ncnc2c1ncn2C1OC(CO)C(O)C1O (stereo not given) here?
Answer: The growth was 84.9% (inactive).

Question: NS(=O)(=O)c1cc(=O)[nH]c(=O)[nH]1 was tested. Which growth did it give?
Answer: Its growth is 113% (inactive).

Question: Which growth does the source give for CC(C)NC(=O)OCc1c(COC(=O)NC(C)C)c(-c2ccc(Cl)cc2)n2c1CCC2 here?
Answer: The growth was 88.8% (inactive).

Question: Which growth does the source give for Cc1ccnc(Nc2nc3ccccc3[nH]2)n1 here?
Answer: Its growth is 105% (inactive).

Question: With NNc1ncnc2nc[nH]c12 as the molecule, how does the growth read?
Answer: The growth was 45.1% (inactive).

Question: Which growth does the source give for O=S(=O)(O)c1cccnc1 here?
Answer: The growth was 123% (inactive).

Question: How did the growth turn out when O=C(O)c1cc(I)ccc1O was run?
Answer: The growth was 104% (inactive).

Question: Nc1nc2nnc(-c3ccccc3)c(-c3ccccc3)n2n1 was tested. Which growth did it give?
Answer: Its growth is 103% (inactive).

Question: Which growth does the source give for Nc1cc(N)ncn1 here?
Answer: Its growth is 112% (inactive).

Question: Which growth does the source give for Clc1ncnc2nc[nH]c12 here?
Answer: Its growth is 103% (inactive).

Question: N=C(N)c1nn(C2OC(CO)C(O)C2O)c2nc[nH]c(=O)c12 (stereo not given) was tested. Which growth did it give?
Answer: Its growth is 3.08% (active).

Question: How did the growth turn out when CCN(CC)CCCC(C)NC(=S)N/N=C(\C)c1ccccn1 (stereo not given) was run?
Answer: Its growth is 57.4% (inactive).

Question: C[n+]1c(/C=C\C=C\N2CCCCC2)sc2ccccc21 was tested. Which growth did it give?
Answer: The growth was -44% (active).

Question: S=c1nc2[nH]c3ccccc3c2n[nH]1 was tested. Which growth did it give?
Answer: Its growth is 107% (inactive).

Question: Cn1c2ccccc2c2nnc(NCCCCO)nc21 was tested. Which growth did it give?
Answer: Its growth is 113% (inactive).

Question: For O=C(NC1CCCCC1)c1ccc(Cl)cc1, which growth is on record?
Answer: Its growth is 105% (inactive).

Question: With CNc1ccccc1C(=O)N/N=C/C=C/c1ccccc1 as the molecule, how does the growth read?
Answer: The growth was 39.1% (inactive).

Question: How did the growth turn out when C[n+]1cc2cc3c(cc2c2ccccc21)OCO3 was run?
Answer: The growth was 69.5% (inactive).

Question: For CN(C)c1ncnc2c1cnn2C, which growth is on record?
Answer: Its growth is 84.2% (inactive).

Question: How did the growth turn out when CC(C)(C)NCCC(O)c1cc(C(F)(F)F)nc2c(C(F)(F)F)cccc12 (stereo not given) was run?
Answer: Its growth is 90.1% (inactive).

Question: For Cc1ccc(NC(=S)N2CCOCC2)cc1C, which growth is on record?
Answer: The growth was 93.5% (inactive).
